Screens: PubChem BioAssay, National Center for Advancing Translational Sciences (NCATS)
Cycloheximide cs: counter-screen for Shiga toxin inhibitors: cycloheximide protein synthesis inhibition | cell reporter, cycloheximide protein synthesis inhibition counterscreen | max response, % | 300,000 tested, 12% active; in the data active = max response mostly above about 13%, no sharp cut-off; inactive = mostly below about 14%; note: read at 38.3 µM for the half of the compounds with a filed dose
NS1 function inh: blocks influenza NS1 protein function; Potency, µM (series often up to 46.1 µM); 270,000 tested, 0.4% active; AID 2326; note: actives are rising curves; nearly all actives have a fitted effect of over 50% in size
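Recovery from NS1-induced slow growth read by OD600 in budding yeast switched to galactose assay medium (pH 6.0, -URA) at 1:100 dilution. Compound 23 nl per well; the matching strain lacking NS1 serves as control.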
Pf growth 48h: inhibits P. falciparum growth in the first generation, 48 h; P. falciparum luciferase growth in erythrocytes, 48 h; Potency, µM (titrated, usually from 28.7 µM), actives largely listed as inhibitors; 310,000 tested, 5.9% active; active = well fitted inhibition curve with a large enough effect; inconclusive = small, poorly fitted or top-dose-only effect, or another doubt; inactive = no such curve, though single readings can be large or run the other way
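Luciferase-expressing P. falciparum in infected erythrocytes (2% hematocrit, 0.1% parasitemia final) in RPMI 1640/0.5% Albumax were exposed to compound for 48 hours at 37 C, 5% CO2; growth read as luminescence.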
Pf growth 96h: P. falciparum growth inhibition at 96 hour, primary screen for plastid delayed-death inhibitors. 320,000 tested, 6.9% active. P. falciparum luciferase reporter growth, 96 h. Potency, µM (titrated, usually from 28.7 µM), most hits filed as inhibitors; active = well fitted inhibition curve with a large enough effect; inconclusive = small, poorly fitted or top-dose-only effect, or another doubt; inactive = no such curve, though single readings can be large or run the other way
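Readout is luminescence from an integrated firefly luciferase in P. falciparum. Red cells, 2% hematocrit and 0.05% parasitemia final, were cultured with compound through two parasite generations (96 hours) at 37 C, 5% CO2.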
SARS PLpro yeast: blocks SARS-CoV papain-like protease in a yeast assay | S. cerevisiae expressing SARS-CoV PLpro, growth rescue | 330,000 tested, 0.19% active | Potency, µM (series often up to 32.9 µM), usual class: activators; note: nearly all actives have a fitted effect of over 55% in size
Shiga toxin inh: inhibitors of Shiga toxin in Vero cells | Vero cells, Shiga toxin protein synthesis inhibition reporter | inhibition, % at 38.7 µM | 290,000 tested, 9.2% active | AID 2315; in the data active = inhibition mostly above about 28%, no sharp cut-off; inactive = mostly below about 43%
Large screens that a line does not name were inactive. Only some compounds are listed: those with a hit (about 21% of all), similar ones and a draw of the others. Unless noted, calls come from the whole dose curve.

CCOc1c(Cl)cc(CNCc2ccccn2)cc1OC	Pf growth 48h inconclusive (no result: NS1 function inh)
COc1ccc(CN2CCNC(=O)C2CC(=O)N2CCCO2)c(OC)c1 (stereo unspecified)	Pf growth 96h inconclusive
CC(NC(=O)c1noc2c1CCCCC2)c1ccccc1 (stereo unspecified)	Cycloheximide cs 32.6, Pf growth 96h inconclusive, Shiga toxin inh 45.5
Cc1ccc2cccc(OCc3ccc(Br)cc3)c2n1	Pf growth 96h inconclusive
O=C(COC(=O)c1ccccc1C(=O)OCC(=O)NCCc1c[nH]c2ccccc12)NCCc1c[nH]c2ccccc12	Pf growth 48h 9.3µM, Pf growth 96h 12µM (no result: Cycloheximide cs, NS1 function inh, Shiga toxin inh)
COC(=O)c1c(N)sc(C(=O)NCCc2ccccc2)c1C	none
Brc1ccc(N=Cc2ccccn2)cc1	Cycloheximide cs 22, Shiga toxin inh 54
O=S(=O)(NC1CCCCC1)c1ccc(N2CCOCC2)nc1	Pf growth 48h inconclusive
CCn1c(=N)n(CC(O)COc2ccc(C)cc2)c2ccccc21 (stereo unspecified)	Pf growth 48h 3.7µM, Pf growth 96h 13µM
CCOC(=O)Nc1nc(C)c(C(=O)c2ccc(Cl)cc2)s1	none (no result: Pf growth 96h)
CCCN1C(=O)c2ccccc2NC1c1ccc(O)c(OCC)c1 (stereo unspecified)	Pf growth 48h inconclusive
CCN1CCCC1CNC(=O)C(=O)Nc1ccccc1 (stereo unspecified)	Cycloheximide cs 29.4, Pf growth 96h inconclusive, Shiga toxin inh 85.6 (no result: NS1 function inh)
O=C(/C=C/Nc1ccc(F)cc1)c1ccco1	Cycloheximide cs 35, Shiga toxin inh 67 (no result: Pf growth 96h)
CN(C(=S)NC(=O)C12CC3CC(CC(C3)C1)C2)c1ccc(O)cc1	none (no result: Cycloheximide cs, NS1 function inh, Pf growth 48h, Pf growth 96h, Shiga toxin inh)
CCOC(=O)N1CCN(C(=O)c2ccc(CNS(=O)(=O)c3ccc(OC)cc3)cc2)CC1	none
O/N=C/C1=C(Cl)c2ccccc2CC1	none
COc1ccc(/C=N/NC(=O)c2ccoc2C)cc1O	Cycloheximide cs 58, Shiga toxin inh 57
Cc1cccc(Nc2n[nH]c(=S)s2)c1C	none
Cc1cccc(OCCn2c(=O)sc3ccccc32)c1	Cycloheximide cs 36, Shiga toxin inh 79
CCOC(=O)c1sc(NC(=O)Nc2cccc(Cl)c2)cc1C	Cycloheximide cs 62, Pf growth 96h inconclusive, Shiga toxin inh 108
COc1cccc(CSc2nc3sc(C)c(C)c3c(=O)n2Cc2ccco2)c1	none
CCOC(=O)CSC1=NC(=O)/C(=C/c2ccc(OC)cc2)S1	Cycloheximide cs 22, Shiga toxin inh 61
CC1CCC(NC(=O)C2CCC(CNc3c(N4CCCCC4)c(=O)c3=O)CC2)CC1 (stereo unspecified)	Pf growth 48h inconclusive
COc1ccccc1CN1CC(C(=O)N(C)Cc2nc(C)cs2)CCC1=O (stereo unspecified)	Cycloheximide cs 17, Pf growth 96h inconclusive
CCCCCN(C(=O)CCC(=O)OCC(=O)c1cccc(OC)c1)c1c(N)n(CCCC)c(=O)[nH]c1=O	none
O=C(NC1CC1)c1sccc1-n1cccc1	none (no result: Pf growth 96h)
Cn1cnc2c1c(=O)n(Cc1ccc(Cl)cc1Cl)c(=O)n2C	Pf growth 96h 9.3µM (no result: Shiga toxin inh)
CC(C)NCC(O)c1ccc2ccccc2c1 (stereo unspecified)	Pf growth 48h 1.5µM, Pf growth 96h 4.7µM (no result: Cycloheximide cs, NS1 function inh, SARS PLpro yeast, Shiga toxin inh)
CCOC(=O)c1c(C=O)c(C)n(Cc2ccccc2)c1C	none (no result: Pf growth 48h)
CCCc1ccc(-c2cc(C(=O)N/N=C/c3ccc([N+](=O)[O-])o3)c3ccccc3n2)cc1	Cycloheximide cs 23, Pf growth 96h 1.7µM (no result: Pf growth 48h)
CC(=O)C1=C(C)Nc2ncnn2C1c1cccc(OCc2ccccc2)c1 (stereo unspecified)	Pf growth 48h 10.4µM
CC(=O)C(N=Nc1ccccc1)(Sc1nnc(-c2ccccc2)n1-c1ccccc1)C(=O)Nc1ccccc1 (stereo unspecified)	NS1 function inh inconclusive, Pf growth 48h 13µM, Pf growth 96h 12µM
CCOC(=O)C1=C(COC(=O)CC(C)c2ccccc2)NC(=O)NC1C (stereo unspecified)	none (no result: Cycloheximide cs, NS1 function inh, Shiga toxin inh)
O=C(COc1ccccc1)c1cn(Cc2ccccc2)c2ccccc12	Cycloheximide cs 18, Pf growth 48h inconclusive
CN(C)Cc1nsc(N(C)C)n1	none (no result: Cycloheximide cs, Pf growth 48h, Pf growth 96h, SARS PLpro yeast, Shiga toxin inh)
Cc1ccc(C(C)C)c(OCCNC(=S)Nc2cccc3ccccc23)c1	Pf growth 48h 9.28µM, Pf growth 96h inconclusive
COc1ccc(CC(=O)NNc2ncnc3c2cnn3-c2ccc(C)cc2)cc1OC	Cycloheximide cs 15
NC(=O)c1ccc(Oc2ccc(Cl)cc2)c([N+](=O)[O-])c1	none
Cc1cccc(NC(=O)CN(C)S(=O)(=O)c2ccc3c(c2)n(C)c(=O)c(=O)n3C)c1C	Pf growth 96h inconclusive
Cc1cc(OCc2nc(-c3cccs3)no2)cc(C)c1Cl	Cycloheximide cs 37.4, Shiga toxin inh 41.7 (no result: Pf growth 48h)
CS(=O)(=O)N1CCC(C(=O)Nc2ccccc2Br)CC1	none (no result: Shiga toxin inh)
N/C(=N\OC(=O)Cc1ccc(Cl)cc1)c1ccncc1	Pf growth 48h inconclusive
O=C(NCC(c1cccs1)N1CCOCC1)c1ccccc1NS(=O)(=O)c1ccc(Cl)cc1 (stereo unspecified)	Pf growth 48h inconclusive, Pf growth 96h inconclusive
O=C(COC(=O)/C=C/c1cccs1)NC1CC1	none
Cc1ccc(NC(=O)C2CCCO2)cc1[N+](=O)[O-] (stereo unspecified)	Cycloheximide cs 27.6, Pf growth 96h 2.62µM
CSc1nc(O)c(N=Nc2ccc(F)cc2F)c(=O)[nH]1	Cycloheximide cs 30, Shiga toxin inh 54
Cc1ccc(/C=N/NC(=O)c2cc3c(s2)CCCC3)o1	Pf growth 48h 8.3µM, Pf growth 96h inconclusive (no result: Cycloheximide cs, NS1 function inh, Shiga toxin inh)
COc1ccc2nc(N3C(=O)CC(Cc4cc(C)cc(C)c4)C3=O)sc2c1 (stereo unspecified)	none
CCn1c(SCC(=O)Nc2ccc(N(C)C)cc2)nnc1-c1ccco1	none
CCc1noc(C)c1C(=O)N1CCCC1	Pf growth 96h inconclusive
OCCNCCSc1nc(C2CCCCC2)n(-c2ccccc2Cl)n1	Pf growth 48h inconclusive, Pf growth 96h inconclusive
Cc1ccc(-c2csc(N3CCN(CCCn4c(-c5ccncc5)nc5ccccc54)CC3)n2)cc1	Pf growth 48h inconclusive, Pf growth 96h 2.62µM
